The structures appear in SMILES notation. Values joined by “and” are separate entries in the source; they are usually repeats but may differ in a detail not shown here. Equal values may be shown once. In all, about 420,000 compounds went through this assay and about 50,000 (12%) were called active. Another 26% or so got no clear call; they are omitted. The entries come from a sample that favours actives as a whole. A number with no mark means an inactive call. Calls come from the whole dose curve; as a rule, active = well fitted inhibition curve with a large enough effect; inconclusive = small, poorly fitted or top-dose-only effect; inactive = flat fitted curve, though single readings scatter.
% is set by controls: 0 for no effect and ±100 for the full control effect; potency is the fitted concentration of half-maximal effect.

This experiment in a line: qHTS for Inhibitors of human tyrosyl-DNA phosphodiesterase 1 (TDP1): qHTS in cells in presence of CPT. Note: nearly all actives have a fitted effect of over 55% in size. The following applies: chicken DT40 Tdp1-/-;hTDP1 cells + 20 nM CPT, ATP luminescence, 48 h; series mostly up to 46.2 µM; activity change, negative = growth inhibition: at the top concentration. The gist of the method: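 Cell growth measured by CellTiter-Glo luminescence after a minimum 48 h, 37 C compound exposure with 20 nM CPT in Tdp1-knockout DT40 cells stably expressing hTDP1, seeded 400/well; qHTS titration format.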
For orientation: qHTS replaces the single test concentration by a dilution series.
For `CC1=NN(C(N)=S)C(=O)C1N=Nc1cc(Cl)ccc1Cl` (centres undefined), the “activity change, negative = growth inhibition” value is -94.3%.
The same measure, in the same setting: in the case of `Cc1[nH]c2c(C(=O)NCC3Cc4cccc(-c5cccnc5)c4O3)cccc2c1C` (centres undefined) it was -3.45% [at 9.04 µM]; in that of `CC(=O)Nc1ccc2nc(NC(=O)CS(=O)(=O)c3ccc(F)cc3)sc2c1`, -4.85%.
The same measure, in the same setting: in the case of `CS(=O)(=O)N1CCN=C1SCc1ccc(F)cc1` it was 19.6%; in that of `CCOc1cnc(-c2c(-c3ccccc3Cl)noc2C)o1`, 8.07%.
As to `COc1ccc(C2=NN(c3nc4ccccc4s3)C(=O)C2)cc1`, the Potency is 20.6 µM (active).
Regarding `C[C@@H](C(=O)N1CCNCC1)n1cc(CCC(=O)O)nn1`, the “activity change, negative = growth inhibition” value was -8.56%.
With `Cc1ccc(S(=O)(=O)N(C)c2ccc(OCC(=O)OCc3ccc(C#N)cc3)cc2)cc1`, the “activity change, negative = growth inhibition” value was 8.89%.
Consider `C=CCn1c(SCC(=O)NC)nnc1C12CC3CC(CC(C3)C1)C2`, for which the “activity change, negative = growth inhibition” value is -4.49%.
Consider `CCCC[C@@H]1CN=C(N)N1CCCC`, for which the Potency was 9.2 µM (active).
Regarding `O=C(CSc1cccc[n+]1[O-])c1ccc(-c2ccccc2)cc1`, the Potency is 0.92 µM (active).
For `O=C(NCC1CCCO1)c1ccc2ccccc2n1` (centres undefined), the “activity change, negative = growth inhibition” value is -6.77%.
Take `Cc1ccc2[nH]c(=O)c(CC(=O)O)c(-c3ccccc3)c2c1`: the “activity change, negative = growth inhibition” value is -0.318%.
As to `N#Cc1ccc(S(=O)(=O)NCC(=O)OCC(=O)NCCc2ccccc2)cc1`, the “activity change, negative = growth inhibition” value was 7.05%.
On the same count and under the same terms, in the case of `CN(CC(=O)Nc1ccc(OC(F)(F)F)cc1)C(=O)C1CCC1` it was -22.9%.
As for `CCS(=O)(=O)Nc1ccc(C(=O)NCCSc2ccccc2)cc1`, the “activity change, negative = growth inhibition” value is -13.8%.
`O=C(CN1CCOC1=O)N1CCCC(Nc2ccc(F)c(F)c2)C1` (centres undefined): the “activity change, negative = growth inhibition” value is 5.44%.
On to `COc1ccc(C(=O)O)cc1S(=O)(=O)NCc1cccnc1`, for which the “activity change, negative = growth inhibition” value was -2.76%.
On the same count and under the same terms, the figure for `O=C(N/N=C/c1cc2c(cc1Br)OCO2)C1COc2ccccc2O1` (centres undefined) is -12.4%; for `C[C@@H]1CN([C@H](C)CO)C(=O)c2cc(NC(=O)NC3CCCCC3)ccc2O[C@H]1CN(C)S(C)(=O)=O` it is 16.1%.
Consider `CC(=O)c1ccc(N2C(=NC(=O)C(C)C)SC3CS(=O)(=O)CC32)cc1` (centres undefined), for which the “activity change, negative = growth inhibition” value is -10.8%.
With `O=C(O)C1C2C=CC(O2)C1C(=O)Nc1ccccn1` (centres undefined), the “activity change, negative = growth inhibition” value is -1.18%.
Take `COc1ccc(C)cc1N1C(=O)[C@@H]2C[C@H]1CN2Cc1cccc(OC)c1O`: the activity change, negative = growth inhibition was -12.7% [at 9.04 µM].
Regarding `OC(CN=c1sc2ccccc2n1CC(O)COc1ccccc1)COc1ccccc1` (centres undefined), the Potency was 25.9 µM (active).
In the case of `O=S(=O)(Nc1ccc(O)c2ccccc12)c1ccc(OC(F)(F)F)cc1`, the Potency is 13 µM (active).
For `CC(C(=O)c1ccc(-c2ccccc2)cc1)[n+]1cccc(Br)c1` (centres undefined), the “activity change, negative = growth inhibition” value is -16.3%.
The same measure, in the same setting: in the case of `Cc1cccc(NC(=O)C2CCCN2S(=O)(=O)c2cccc3nsnc23)c1C` (centres undefined) it was -20.7%; in that of `Cc1ccc(OCCC(=O)OCC(=O)N2c3ccccc3NC(=O)C2(C)C)cc1`, -23.7%.
For the compound `CCOCCCNC(=O)C(NC(=O)Cc1c[nH]c2ccccc12)c1ccc(OC)cc1` (centres undefined), the “activity change, negative = growth inhibition” value was 2.87%.
As for `O=C(NCCCO)C(=O)Nc1c2c(nn1-c1ccccc1)CSC2`, the “activity change, negative = growth inhibition” value is -5.46%.
On to `O=C(CN1CCN(C(=O)c2ccco2)CC1)Nc1ccc2c(c1)OCO2`, for which the “activity change, negative = growth inhibition” value was 9.66%.
With `Cc1ccc(S(=O)(=O)NCCC(c2ccccc2)c2ccccc2)cc1C(=O)O`, the “activity change, negative = growth inhibition” value is 7.68%.
On the same count and under the same terms, the figure for `Cc1ccc(Cl)cc1NC(=O)NC1COc2ccccc2C1` (centres undefined) is -8.08%.
For the compound `NS(=O)(=O)c1cccc(NC(=O)COC(=O)c2cc([N+](=O)[O-])ccc2N2CCCC2)c1`, the “activity change, negative = growth inhibition” value is -4.21%.
Turning to `COc1ccc(Cc2nnc(SC)[nH]c2=O)cc1`, the Potency was 12.6 µM (active).
Regarding `O=C(Nc1ccc(N2CCOCC2)c(Cl)c1)c1ccc(S(=O)(=O)N2CCOCC2)cc1`, the “activity change, negative = growth inhibition” value was -19.1%.
Consider `Cn1cc(S(=O)(=O)NC(c2ccccc2)c2ccccc2)c(=O)n(C)c1=O`, for which the “activity change, negative = growth inhibition” value is -14.7%.
On the same count and under the same terms, the figure for `Cc1nn2c(=O)cc(COC(=O)c3cccc(NC(=O)COc4ccccc4Cl)c3)nc2s1` is -1.04%; for `CCCCN1C(=O)CCC(C(=O)O)C1c1ccc(OC)cc1` (centres undefined) it is -25.7%; for `CN(Cc1ccccn1)Cc1nc(-c2ccc(Cl)cc2)no1` it is -0.996%.
Consider `COc1ccccc1CCC(=O)OCC(=O)N1CCN(S(=O)(=O)c2ccc(C)cc2C)CC1`, for which the Potency was 25.9 µM (active).
As to `Cc1ccc(NC(=O)C2CCCN2S(=O)(=O)c2cccc3cccnc23)c(C)c1` (centres undefined), the Potency was 23.1 µM (active) and 16.4 µM (active).
Take `Cc1c(-c2ccccc2)nc(N)c(C#N)c1-c1cccs1`: the “activity change, negative = growth inhibition” value is 2.19%.
As to `Cc1ccc(C)c(N2CCN(S(=O)(=O)c3ccc4c(c3)oc(=O)n4C)CC2)c1`, the “activity change, negative = growth inhibition” value was -18.2%.
Same read-out and setting: in the case of `COc1ccccc1C1CCN(c2ccc([N+](=O)[O-])cn2)CC1` it was -0.392%; in that of `Cc1cc(N/N=C/c2ccccc2F)c2ccccc2n1`, 1.17%.
On to `COc1cc(C2CC(=O)Oc3cc(OC)c(OC)c(OC)c32)cc(OC)c1OC` (centres undefined), for which the “activity change, negative = growth inhibition” value is -8.15%.
On the same count and under the same terms, the figure for `COc1ccc(S(=O)(=O)N2CCN(C(=S)NCC3CCCO3)CC2)cc1OC` (centres undefined) is 6.64%.
With `Cc1nn(Cc2ccccc2)c(C)c1C(=O)NCCCN1CCCC1=O`, the “activity change, negative = growth inhibition” value is 4.85%.

The values are drawn from PubChem BioAssay AID686979 (National Center for Advancing Translational Sciences (NCATS), 2013).
